# Data published in the supplement of paper PMC8728848.
# Shown is part of a subset that was picked to be rich in the strongest signals.
# Tests used:
# Experiment in all cases: glycan array binding signal (z-score within array); higher = stronger binding
# Details in all cases: glycan notation: IUPAC condensed, linker removed; mutation: N288D, K313I
# [1] = molecular target: Fuc(a1-2)Gal(b1-3)GlcNAc(b1-3)[Fuc(a1-2)Gal(b1-3)GlcNAc(b1-6)]GalNAc
# Procedure, shortened: (§1)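 Glycan array data came from 3228 arrays in the Consortium for Functional Glycomics database, and only arrays with an available protein sequence were kept. Glycan names were put into IUPAC-condensed notation, and columns mapping to the same glycan were averaged. The binding signal is a within-array Z-score, averaged across arrays of one protein sequence run at different concentrations or buffers and across linkers. A negative Z-score can be read as non-binding.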
# [2] = molecular target: Fuc(a1-2)Gal(b1-3)GlcNAc(b1-3)[Gal(b1-4)GlcNAc(b1-6)]Gal(b1-4)Glc
# Procedure, shortened: as §1
# [3] = molecular target: Fuc(a1-2)Gal(b1-4)Fuc(a1-3)]GlcNAc(b1-2)Man(a1-3)[Fuc(a1-2)Gal(b1-4)[Fuc(a1-3)]GlcNAc(b1-2)Man(a1-6)]Man(b1-4)GlcNAc(b1-4)GlcNAc
# Procedure, shortened: as §1
# [4] = molecular target: Fuc(a1-2)Gal(b1-4)GlcNAc(b1-2)Man(a1-3)[Fuc(a1-2)Gal(b1-4)GlcNAc(b1-2)Man(a1-6)]Man(b1-4)GlcNAc(b1-4)GlcNAc
# Procedure, shortened: as §1
# [5] = molecular target: Fuc(a1-2)Gal6S(b1-3)GlcNAc
# Procedure, shortened: as §1
# [6] = molecular target: Fuc(a1-2)[GalNAc(a1-3)]Gal(b1-3)GlcNAc(b1-6)GalNAc
# Procedure, shortened: as §1
# [7] = molecular target: Fuc(a1-2)[GalNAc(a1-3)]Gal(b1-4)GlcNAc
# Procedure, shortened: as §1
# [8] = molecular target: Fuc(a1-2)[GalNAc(a1-3)]Gal(b1-4)GlcNAc(b1-3)GalNAc
# Procedure, shortened: as §1
# [9] = molecular target: Fuc(a1-2)[GalNAc(a1-3)]Gal(b1-4)[Fuc(a1-3)]GlcNAc(b1-3)GalNAc
# Procedure, shortened: as §1
# [10] = molecular target: Fuc(a1-2)[GalNAc(a1-4)]Gal(b1-4)GlcNAc
# Procedure, shortened: as §1
# [11] = molecular target: Fuc(a1-3)[Gal3S(b1-4)]GlcNAc
# Procedure, shortened: as §1
# [12] = molecular target: Gal(a1-3)Gal(b1-3)GlcNAc(b1-6)GalNAc
# Procedure, shortened: as §1
# [13] = molecular target: Gal(a1-3)Gal(b1-3)[Fuc(a1-4)]GlcNAc(b1-2)Man(a1-3)[Gal(a1-3)Gal(b1-3)[Fuc(a1-4)]GlcNAc(b1-2)Man(a1-6)]Man(b1-4)GlcNAc(b1-4)GlcNAc
# Procedure, shortened: as §1
# [14] = molecular target: Gal(b1-3)GalNAc(a1-3)[Fuc(a1-2)]Gal(b1-4)Glc
# Procedure, shortened: as §1
# [15] = molecular target: Gal(b1-3)GlcNAc(b1-3)Gal(b1-4)GlcNAc(b1-2)[Gal(b1-3)GlcNAc(b1-3)Gal(b1-4)GlcNAc(b1-6)]Man(a1-6)[Gal(b1-3)GlcNAc(b1-3)Gal(b1-4)GlcNAc(b1-2)Man(a1-3)]Man(b1-4)GlcNAc(b1-4)[Fuc(a1-6)]GlcNAc
# Procedure, shortened: as §1
# [16] = molecular target: Gal(b1-3)GlcNAc(b1-3)Gal(b1-4)GlcNAc(b1-3)Gal(b1-4)GlcNAc(b1-2)[Gal(b1-3)GlcNAc(b1-3)Gal(b1-4)GlcNAc(b1-3)Gal(b1-4)GlcNAc(b1-6)]Man(a1-6)[Gal(b1-3)GlcNAc(b1-3)Gal(b1-4)GlcNAc(b1-3)Gal(b1-4)GlcNAc(b1-2)Man(a1-3)]Man(b1-4)GlcNAc(b1-4)[Fuc(a1-6)]GlcNAc
# Procedure, shortened: as §1
# [17] = molecular target: Gal(b1-3)[Neu5Ac(a2-6)]GalNAc
# Procedure, shortened: as §1
# [18] = molecular target: Gal(b1-4)GlcNAc(b1-2)Man(a1-3)[GlcNAc(b1-4)][Gal(b1-4)GlcNAc(b1-2)Man(a1-6)]Man(b1-4)GlcNAc(b1-4)GlcNAc
# Procedure, shortened: as §1
# [19] = molecular target: Gal(b1-4)GlcNAc(b1-2)[Gal(b1-4)GlcNAc(b1-4)]Man(a1-3)[Gal(b1-4)GlcNAc(b1-2)[Gal(b1-4)GlcNAc(b1-6)]Man(a1-6)]Man(b1-4)GlcNAc(b1-4)GlcNAc
# Procedure, shortened: as §1
# [20] = molecular target: Gal3S(b1-4)[Fuc(a1-3)]GlcNAc6S
# Procedure, shortened: as §1
# [21] = molecular target: Gal3S4S(b1-4)GlcNAc
# Procedure, shortened: as §1
# [22] = molecular target: Gal3S6S(b1-4)GlcNAc
# Procedure, shortened: as §1
# [23] = molecular target: GalNAc(b1-3)Gal
# Procedure, shortened: as §1
# [24] = molecular target: GalNAc(b1-4)GlcNAc(b1-2)Man(a1-3)[GalNAc(b1-4)GlcNAc(b1-2)Man(a1-6)]Man(b1-4)GlcNAc(b1-4)GlcNAc
# Procedure, shortened: as §1
# [25] = molecular target: GalNAc(b1-6)GalNAc
# Procedure, shortened: as §1
# [26] = molecular target: GalNAc3S(b1-4)[Fuc(a1-3)]GlcNAc
# Procedure, shortened: as §1
# [27] = molecular target: GlcNAc(a1-4)Gal(b1-4)GlcNAc(b1-3)Gal(b1-4)Glc
# Procedure, shortened: as §1
# [28] = molecular target: GlcNAc(a1-6)Gal(b1-4)GlcNAc
# Procedure, shortened: as §1
binder,measurement,setting,value
"Langerin (Homo sapiens), Q9UJ71 (protein) STLNAQIPELKSDLEKASALNTKIRALQGSLENMSKLLKRQNDILQVVSQGWKYFKGNFYYFSLIPKTWYSAEQFCVSRNSHLTSVTSESEQEFLYKTAGGLIYWIGLTKAGMEGDWSWVDDTPFNKVQSARFWIPGEPNDAGNNEHCGNIKAPSLQAWNDAPCDITFLFICKRPYVPSEP",glycan array binding signal (z-score),[1],0.215
same,glycan array binding signal (z-score),[2],-0.246
same,glycan array binding signal (z-score),[3],-0.237
same,glycan array binding signal (z-score),[4],-0.023
same,glycan array binding signal (z-score),[5],-0.321
same,glycan array binding signal (z-score),[6],0.089
same,glycan array binding signal (z-score),[7],-0.27
same,glycan array binding signal (z-score),[8],-0.041
same,glycan array binding signal (z-score),[9],1.92
same,glycan array binding signal (z-score),[10],-0.285
same,glycan array binding signal (z-score),[11],0.041
same,glycan array binding signal (z-score),[12],10.4
same,glycan array binding signal (z-score),[13],-0.042
same,glycan array binding signal (z-score),[14],-0.171
same,glycan array binding signal (z-score),[15],5.7
same,glycan array binding signal (z-score),[16],7.74
same,glycan array binding signal (z-score),[17],-0.085
same,glycan array binding signal (z-score),[18],-0.237
same,glycan array binding signal (z-score),[19],-0.351
same,glycan array binding signal (z-score),[20],-0.1
same,glycan array binding signal (z-score),[21],-0.333
same,glycan array binding signal (z-score),[22],-0.209
same,glycan array binding signal (z-score),[23],-0.289
same,glycan array binding signal (z-score),[24],-0.176
same,glycan array binding signal (z-score),[25],-0.255
same,glycan array binding signal (z-score),[26],0.095
same,glycan array binding signal (z-score),[27],-0.192
same,glycan array binding signal (z-score),[28],-0.229
